Results taken from PubChem BioAssay (EPA / NIEHS).
Calls of active or inactive are those of the source. The calls were made as follows: active = hit-call score of the fitted dose curve at least 0.9, where 1 is the maximum; inactive = score below 0.9.

Key:
[1] = ATG_Ets_CIS: Attagene CIS-FACTORIAL HepG2 Assay for human Erythroblast Transformation Specific (ETS) (AID 2282941); conditions: HepG2 ETS cis-reporter transcription, actives raise or lower the signal
Summary of the method: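 Endogenous transcription factor activity read as reporter mRNA via RT-PCR and capillary electrophoresis, with gain or loss fitted bidirectionally against DMSO. Human HepG2 liver cells, transiently transfected CIS reporter constructs, 24 h exposure.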

[2] = target: Hepatocyte nuclear factor 3-beta (Homo sapiens) (UniProt Q9Y261); assay: ATG_FoxA2_CIS: Attagene CIS-FACTORIAL HepG2 Assay for human Forkhead box A2 (FOXA2) (AID 2282942); conditions: HepG2 cis-reporter transcription factor activity, 24 h; actives raise or lower the signal
Sequence of Hepatocyte nuclear factor 3-beta (Homo sapiens) (Q9Y261 whole entry, looked up): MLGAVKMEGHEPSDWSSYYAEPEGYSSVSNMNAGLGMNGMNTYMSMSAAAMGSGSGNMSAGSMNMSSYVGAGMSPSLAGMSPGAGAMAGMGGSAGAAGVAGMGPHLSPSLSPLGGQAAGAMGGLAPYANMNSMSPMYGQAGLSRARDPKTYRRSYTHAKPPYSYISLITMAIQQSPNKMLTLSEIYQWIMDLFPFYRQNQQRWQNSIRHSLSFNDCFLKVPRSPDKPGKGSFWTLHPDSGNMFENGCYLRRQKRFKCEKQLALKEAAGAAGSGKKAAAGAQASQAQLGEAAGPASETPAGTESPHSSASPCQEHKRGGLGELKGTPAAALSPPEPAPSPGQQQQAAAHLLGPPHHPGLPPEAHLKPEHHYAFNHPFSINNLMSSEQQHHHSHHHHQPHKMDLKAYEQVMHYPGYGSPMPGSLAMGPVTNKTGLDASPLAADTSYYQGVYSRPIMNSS
Summary of the method: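 Multiplexed cis-element reporter assay in transiently transfected HepG2. Twenty-four hours post-dosing, RNA was reverse-transcribed, amplified, FAM-labelled, HpaI-digested and separated by CE. Activity gain or loss relative to DMSO.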

[3] = ATG_GATA_CIS: Attagene CIS-FACTORIAL HepG2 Assay for human GATA Binding Protein (AID 2282944); conditions: HepG2 GATA cis-element reporter, Attagene multiplex mRNA; actives raise or lower the signal
Summary of the method: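 HepG2 cells transiently transfected with multiplexed cis-element reporter units reflecting endogenous transcription factor activity; reporter mRNA measured after 24 h dosing by RT-PCR, 6-FAM labeling, HpaI digestion and capillary electrophoresis. Bidirectional fitting versus DMSO baseline.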

[4] = ATG_GLI_CIS: Attagene CIS-FACTORIAL HepG2 Assay for human Zinc Finger Protein GLI1 (AID 2282945); conditions: HepG2, Attagene cis-factorial reporter mRNA, GLI element; actives raise or lower the signal
Summary of the method: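 Transiently transfected HepG2 cells report endogenous transcription factor activity via cis-element-driven reporter units. After 24 h compound exposure, reporter mRNA was measured by RT-PCR with capillary electrophoresis; bidirectional fitting against DMSO baseline.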

[5] = ATG_GRE_CIS: Attagene CIS-FACTORIAL HepG2 Assay for human Glucocorticoid Response Elements (GRE) (AID 2282947); conditions: HepG2 GRE cis-reporter, Attagene multiplex mRNA; actives raise or lower the signal
Summary of the method: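 Read-out: fluorescent reporter-transcript fragments separated by capillary electrophoresis after RT-PCR. Transiently transfected HepG2 cells carrying cis-element-driven reporter units were dosed for 24 h; gain or loss of signal fitted against DMSO control.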

[6] = ATG_ISRE_CIS: Attagene CIS-FACTORIAL HepG2 Assay for human Interferon Regulatory Factor 1 (IRF1) binding to an Interferon-Stimulated Response Element (ISRE) (AID 2282948); conditions: HepG2 ISRE cis-reporter (Attagene), mRNA transcription readout; actives raise or lower the signal
Summary of the method: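 Endogenous transcription factor activity read as reporter transcript abundance via RT-PCR and capillary electrophoresis. HepG2 cells transiently transfected, 24 h chemical exposure. Gain or loss fitted against DMSO baseline.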

[7] = ATG_M_32_CIS: Attagene CIS-FACTORIAL HepG2 Assay for M32 Transcription Factor (Internal Marker) (AID 2282949); conditions: HepG2 Attagene cis-factorial M32 reporter, mRNA; actives raise or lower the signal;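 also: background control marker of the multiplexed CIS panel rather than a real target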
Summary of the method: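 Transient MRTU transfection of HepG2; 24 h compound treatment; TriZol RNA, oligo(dT) RT, reporter PCR, 6-FAM primer extension, HpaI cut, CE. Gain/loss of signal vs DMSO.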

[8] = ATG_M_06_CIS: Attagene CIS-FACTORIAL HepG2 Assay for M06 Transcription Factor (Internal Marker) (AID 2282950); conditions: HepG2 Attagene CIS-FACTORIAL M06 internal marker reporter; actives raise or lower the signal
Summary of the method: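 HepG2 cells transiently transfected with cis-regulated multiple reporter transcription units were exposed to chemical for 24 h; reporter mRNA was quantified by RT-PCR, 6-FAM primer labelling, HpaI digestion and capillary electrophoresis, fitted bidirectionally against DMSO.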

[9] = target: Bile acid receptor (Homo sapiens) (UniProt Q96RI1); assay: ATG_IR1_CIS: Attagene CIS-FACTORIAL HepG2 Assay for human Nuclear Receptor Subfamily 1 Group H Member 4 (NR1H4), IR1 submotif (AID 2282946); conditions: IR1 reporter transcription, actives raise or lower the signal
Sequence of Bile acid receptor (Homo sapiens) (Q96RI1 whole entry, looked up): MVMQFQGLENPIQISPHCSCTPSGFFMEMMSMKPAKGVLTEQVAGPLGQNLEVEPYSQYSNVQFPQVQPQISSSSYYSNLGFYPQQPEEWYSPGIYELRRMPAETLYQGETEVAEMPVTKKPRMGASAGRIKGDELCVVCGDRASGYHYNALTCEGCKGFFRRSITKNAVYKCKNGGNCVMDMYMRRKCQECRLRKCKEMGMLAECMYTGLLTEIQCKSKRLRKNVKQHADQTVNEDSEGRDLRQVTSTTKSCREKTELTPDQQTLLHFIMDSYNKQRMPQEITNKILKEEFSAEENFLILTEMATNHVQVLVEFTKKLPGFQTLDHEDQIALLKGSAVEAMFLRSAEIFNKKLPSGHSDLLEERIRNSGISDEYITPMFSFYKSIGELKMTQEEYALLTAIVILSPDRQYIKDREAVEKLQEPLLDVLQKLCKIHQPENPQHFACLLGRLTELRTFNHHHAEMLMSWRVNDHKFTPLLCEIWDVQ
Summary of the method: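 Fluorescence of capillary-separated, HpaI-digested RT-PCR reporter products gave IR1-element mRNA induction in HepG2 cells 24 h after dosing. Endogenous transcription factors drove the cis-regulated reporters; activity was fitted bidirectionally against DMSO.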

[10] = ATG_FoxO_CIS: Attagene CIS-FACTORIAL HepG2 Assay for human Forkhead box O (FoxO) (AID 2282943); conditions: HepG2 Attagene cis-reporter, FoxO element, mRNA; actives raise or lower the signal
Summary of the method: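 Read-out: fluorescence of 6-FAM-labelled reporter cDNA fragments resolved by capillary electrophoresis. Transiently transfected HepG2 cells were dosed for 24 h; activity fitted in both directions relative to DMSO controls.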

Measured: AC50

CCCCOC(=O)COC(=O)c1ccccc1C(=O)OCCCC
not listed: [9] | [10]
inactive: all other assays above

Oc1c(Br)cc(Br)cc1Br
inactive: [1] | [2] | [3] | [4] | [7] | [8]

C=C(C)[C@@H]1CC=C(C=O)CC1
not listed: [5] | [10]
inactive: all other assays above

Cc1ccccc1OP(=O)(Oc1ccccc1C)Oc1ccccc1C
active: [6] 7 µM
not listed: [9] | [10]
inactive: all other assays above

[Cl][Sn]([c]1ccccc1)([c]1ccccc1)[c]1ccccc1
active: [3] 1.2 µM | [4] 0.221 µM
not listed: [6] | [10]
inactive: all other assays above

CCCCOP(=O)(CCCC)OCCCC
not listed: [9] | [10]
inactive: all other assays above

CN(C)C(=S)S
not listed: [5] | [9] | [10]
inactive: all other assays above

O=[N+]([O-])c1cc([As](=O)(O)O)ccc1O
not listed: [6] | [9] | [10]
inactive: all other assays above

CC(C)O.CC(C)O.OCCN(CCO)CCO.OCCN(CCO)CCO.[Ti]
inactive: [1] | [2] | [3] | [4] | [7] | [8]

BrCCCCBr
not listed: [9] | [10]
inactive: all other assays above

N#Cc1ccncc1
not listed: [6] | [9] | [10]
inactive: all other assays above

c1ccc2c(c1)Oc1ccccc1O2
not listed: [10]
inactive: all other assays above

CCCCCCCCCCCCN(C)C
not listed: [4] | [9] | [10]
inactive: all other assays above

CCN(CC)C(=O)C(Cl)=C(C)OP(=O)(OC)OC
not listed: [9] | [10]
inactive: all other assays above

O=C=Nc1ccc(Cl)cc1
inactive: [1] | [2] | [3] | [4] | [7] | [8]

O=C(O)COc1cc(Cl)c(Cl)cc1Cl
not listed: [4] | [9]
inactive: all other assays above

CC(c1ccccc1)(c1ccc(O)cc1)c1ccc(O)cc1
active: [1] 20.1 µM | [6] 19.3 µM
not listed: [9] | [10]
inactive: all other assays above

Clc1ccc(C(Cl)(Cl)Cl)cn1
inactive: [1] | [2] | [3] | [5] | [7] | [8]

[F][Sn]([c]1ccccc1)([c]1ccccc1)[c]1ccccc1
inactive: [3] | [5] | [7] | [8]
active: [1] 0.32 µM | [2] 0.892 µM | [6] 0.562 µM

CCOP(=O)(OCC)OC(=CCl)c1ccc(Cl)cc1Cl
not listed: [9] | [10]
inactive: all other assays above

Cc1ccc2nc3sc(=O)sc3nc2c1
inactive: [6] | [7] | [8]
active: [1] 45.9 µM | [2] 11.9 µM | [3] 29.9 µM | [9] 25 µM | [5] 41.1 µM

CCCSP(=S)(OCC)Oc1ccc(Cl)cc1Cl (stereo not given)
not listed: [4] | [9] | [10]
inactive: all other assays above

Cc1cccc(OP(=O)(Oc2cccc(C)c2)Oc2cccc(C)c2)c1
not listed: [4] | [9]
inactive: all other assays above

CC(C)=CC1C(C(=O)OCc2cccc(Oc3ccccc3)c2)C1(C)C (stereo not given)
not listed: [10]
inactive: all other assays above

O=NN1CCCCCC1
not listed: [10]
inactive: all other assays above

C[As+](C)(C)CC(=O)[O-]
not listed: [6] | [9] | [10]
inactive: all other assays above

COCCl
not listed: [9] | [10]
inactive: all other assays above

O=[N+]([O-])c1cccc2ccccc12
not listed: [5] | [9] | [10]
inactive: all other assays above

Brc1c(Br)c(Br)c(Oc2c(Br)c(Br)c(Br)c(Br)c2Br)c(Br)c1Br
not listed: [4] | [6] | [10]
inactive: all other assays above

Cc1cccc(C)c1NC(=O)CN1CCCC1=O
not listed: [6] | [10]
inactive: all other assays above

O=C(Nc1ccc(Br)cc1)c1cc(Br)cc(Br)c1O
active: [1] 4.61 µM | [4] 168 µM | [9] 72.3 µM
not listed: [10]
inactive: all other assays above

O=c1[nH]c(=O)n(Cl)c(=O)n1Cl
not listed: [9] | [10]
inactive: all other assays above

OCCCCO
not listed: [9] | [10]
inactive: all other assays above

C1CN2CCN1CC2
not listed: [4] | [5] | [9]
inactive: all other assays above

Brc1ccc(Oc2c(Br)cc(Br)cc2Br)c(Br)c1
not listed: [4] | [9]
inactive: all other assays above

CC(C)(C)c1ccccc1O
active: [7] 170 µM
not listed: [4] | [9]
inactive: all other assays above

Clc1cnc(Oc2ccc(Oc3ncc(Cl)cc3Cl)cc2)c(Cl)c1
not listed: [2] | [10]
inactive: all other assays above

CCOP(=S)(OCC)SCSc1cc(Cl)ccc1Cl
not listed: [2] | [9]
inactive: all other assays above
